From PubChem
Ba CapD inh – CapD enzyme inhibition. purified CapD enzyme, fluorescence intensity read-out; hits give low values. z-score (no concentration beside the values). actives 0.23% (n = 140,000); in the data active = z-score mostly below about -2.9, no sharp cut-off; inactive = mostly above about -1.9
Numbers without * were called inactive. Only a selection was taken, and hits are over-represented in it overall.

SMILES | Ba CapD inh
Cc1ccc(C)n1-c1ccc(SCC(=O)O)cc1 | -3.42
Clc1ccc(-c2csc3ncnc(-n4ccnc4)c23)cc1 | 0.115
CN(C)/C=C/C(=O)c1cccs1 | -4.92*
C/C(=N\O)c1ccc2c(c1)CCO2 | 0.46
Nc1c(Nc2ccc(F)cc2)sc2c(O)cc(=O)[nH]c12 | -4.11*
CN(C)c1ccc(C2C(C#N)=C(N)OC3=C2C(=O)CC(c2ccccc2)C3)cc1 (stereo not drawn) | -0.185
CCCCn1c(/N=C/c2nc3ccccc3n2C)nc2ccccc21 | 0.105
CN(C)/C=C1\Cc2ccccc2C1=O | 6.44
O=c1[nH]c(-c2ccc(F)cc2)nc2c1sc(=S)n2-c1ccccc1 | -0.26
CCOC(=O)C1CCN(C(=O)C2c3ccccc3C(=O)N3CCc4ccccc4C23)CC1 (stereo not drawn) | -0.405
O=C(O)CN1C(=O)/C(=C\c2cccc([N+](=O)[O-])c2O)SC1=S | -2.96
O=C(O)COc1ccc(/C=C2/C(=O)NC(=O)N(c3ccc4c(c3)OCO4)C2=O)cc1 | 0.16
O=C(c1cccs1)c1cccs1 | -0.64
CCOc1ccc(N2C(=O)/C(=C\C=C\c3ccccc3OC)S(=O)(=O)C2c2cccc([N+](=O)[O-])c2)cc1 (stereo not drawn) | -1.87
COc1ccccc1CN(C(C)=O)C1CC(C)(C)N(C(C)=O)C(C)(C)C1 | 0.05
Fc1ccccc1C1N(Cc2ccccc2)CCCN1Cc1ccccc1 | 24.9
CCOc1cc2c(cc1OCC)C1C(C(=O)N3CCCCC3)c3ccccc3C(=O)N1CC2 (stereo not drawn) | -5.9*
O=C(O)CN1C(=O)/C(=C\c2cc([N+](=O)[O-])ccc2Cl)SC1=S | -1.45
COc1nc(NCCN2CCOCC2)nc(Nc2ccc(Cl)cc2)n1 | -0.26
N=c1oc2ccccc2cc1-c1nnc2n1CCCCC2 | 16.3
O=C1NC(=O)C2C1Sc1[nH]c(=O)sc1C2c1ccco1 (stereo not drawn) | -4.13*
CCN(CC)CCCN1C(=O)C(=O)/C(=C(/O)c2cc(C)ccc2C)C1c1cccs1 (stereo not drawn) | -0.575
CC(=O)Oc1ccc(-n2c(C)cc(/C=C3\C(=O)NC(=S)N(c4ccc(C)cc4)C3=O)c2C)cc1 | -0.56
CSc1nc2c(c(=O)[nH]1)C(c1cc(C)ccc1C)CC(=O)N2 (stereo not drawn) | 0.335
COc1ccccc1N1CCN(c2ncnc3sc(C(=O)Nc4ccc5c(c4)OCO5)c(C)c23)CC1 | -0.32
SMILES | Ba CapD inh
Cc1ccc(-c2nc(S(=O)(=O)c3ccc(C)cc3)c(N(C)C)o2)cc1 | -0.24
FC(F)(F)c1cnc(N2CCN(c3nc(CCl)cs3)CC2)c(Cl)c1 | 0.565
c1ccc(N=c2[n-][n+](-c3ccccc3)cn2-c2ccccc2)cc1 | -1.55
CSC(SC)=C(C#N)C(=O)c1ccccc1Cl | -4.75*
CCC(C)N1Cc2ccccc2N(CC)C1c1ccccc1F (stereo not drawn) | -4.35*
O=C(O)CSc1ncccc1[N+](=O)[O-] | -0.92
Fc1cccc(-c2csc(-c3ccno3)n2)c1 | 2.74
O=C(ON1C(=O)CCC1=O)c1ccccc1Cl | -0.13
C=CCNC(=O)C1=CC(c2ccc(F)cc2)=NS(=O)(=O)N1C | -0.93
Cc1ccc(NC2OC(CO)C(O)C2O)cc1C (stereo not drawn) | 0.565
O=C(ON1C(=O)CCC1=O)c1ccc(Cl)cc1Cl | -3.96*
COC(=O)c1ccccc1-n1cnc2ccccc2c1=O | 2.79
CC(C)(C)NC(=O)c1ccc2c(c1)C(=O)N(Cc1ccco1)C2=O | 0.37
CCOC(=O)c1cccc(O)c1O | -2.7*
Cn1cccc1/C=C1\SC(=S)NC1=O | -4.31*
CCN(CC)S(=O)(=O)c1ccc(O)cc1 | 0.17
CN(C)c1ccc(-c2[nH]c(=S)[nH]c(=O)c2C#N)cc1 | 0.14
CC(=O)Oc1ccc(N(C(C)=O)S(=O)(=O)c2ccc3ccccc3c2)cc1 | -0.08
O=C1/C(=C/c2ccccc2)CCCc2ccccc21 | -0.17
Cc1cc(=O)n(CC(=O)NC2CCCCC2)c2c1c(C)nn2-c1ccccc1 | 0.19
CSc1sc(C(=O)/C=C/N(C)C)c(-c2cccs2)c1C#N | -1.28
CC(=O)N1CCN(C(=O)COc2ccc(C#N)cc2)CC1 | -0.11
CCO/C=C1\SC(=S)N(/N=C/c2cccc(Cl)c2)C1=O | -4.42*
COc1ccc(-c2cc(C(F)(F)F)n3ncc(C(=O)NCCc4c[nH]c5ccc(O)cc45)c3n2)cc1OC | -0.87
C=C(C)C(CC=C(C)C)COC(=O)NC(c1ccccc1)c1ccc(Cl)cc1 (stereo not drawn) | -0.085
SMILES | Ba CapD inh
CCOC(=O)c1c(CN2CCN(CC#N)CC2)oc2cc(Br)c(OC(C)=O)cc12 | 0.09
O=C(/C=C/c1ccco1)/C=C/c1ccco1 | 0.035
CCO/C=C1\SC(=S)N(c2ccc(Cl)cc2)C1=O | 0.45
Nc1nonc1-n1nnc(C(=O)O)c1-c1ccccc1 | -0.175
CCc1ccc(N=Cc2c[nH]c3ccccc23)cc1 | -0.06
CS(=O)(=O)c1ccc(-n2cc(-c3ccccc3NC(=O)c3cc(Cl)nc(Cl)c3)cn2)cc1 | -0.55
Cc1ccc(C)n1-c1ccc(C(=O)O)cc1 | -13.4*
CN(C(=O)c1nn(C)c2c1CSc1ccccc1-2)c1ccccc1 | -0.42
COc1ccc2cc(C(=O)Nc3ccc(OC)c(OC)c3)c(=Nc3ccc(C(=O)O)cc3)oc2c1 | -3.42*
CC1CC(C)CN(C(=O)COC(=O)/C=C/c2ccco2)C1 (stereo not drawn) | -1.69
CCOc1ccc(C(=O)Nc2ccc(Cl)c(-c3nc4ccccc4o3)c2)cc1Br | -0.21
O=C(/C=C/c1ccco1)C1(O)CCCCC1 | -5.62*
CN(C)/C=C/C(=O)c1ccccc1 | -4.9*
O=C(O)c1ccc(NC2OC(CO)C(O)C2O)cc1 (stereo not drawn) | -6.54*
O=C(/C=C/c1ccco1)C1CC1 | -3.09
CNc1sc2c(O)cc(=O)[nH]c2c1C#N | -1.46
C=CCOC(=O)C1=C(C)NC(=O)NC1c1cn(-c2ccccc2)nc1-c1ccc(Cl)cc1 (stereo not drawn) | 0.125
CC(CCCC(C)(C)O)CC1OCC(C)O1 (stereo not drawn) | -0.07
COC(=O)c1csc2c(C(F)(F)F)cc(N3CCN(C(=O)Nc4cc(Cl)cc(Cl)c4)CC3)nc12 | 3.7
N#CC1=C(N)OC(C2CC2)=C(C#N)C1c1cccs1 (stereo not drawn) | 2.52
O=C(Oc1cccc2cccnc12)N1CCCCCC1 | 5.26
S=C(NCCN1CCCCC1)NCC1CCCO1 (stereo not drawn) | -0.19
COc1ccccc1/C=C1/SC(=S)NC1=O | -0.595
CSC(C)C(=O)C1=C(O)c2ccccc2C1=O (stereo not drawn) | -2.13
COc1ccc(N(C(C)=O)S(=O)(=O)c2ccc(F)cc2)cc1 | -7.35*
SMILES | Ba CapD inh
CC(C)(C)c1cc(C(=O)NNC(=O)OCC2(c3ccc(Cl)cc3)CC2)n[nH]1 | 0.175
CC(=O)N/C(N)=N\c1nc(=O)c2ccccc2s1 | 0.23
CC(=O)c1ccc2c(c1)CCO2 | 0.425
Cc1ccccc1C(=O)OCC1CCCN2CCCCC12 (stereo not drawn) | -0.215
N#CC1=C(N)SC(c2cccs2)C(C#N)=C1N (stereo not drawn) | -5.11*
O=C1/C(=C\c2ccsc2)CC/C1=C/c1ccsc1 | -0.205
COc1ccc(C2c3sc(=O)[nH]c3SC3C(=O)N(c4ccccc4)C(=O)C32)cc1 (stereo not drawn) | 1
CCO/C=C1/SC(=S)N(CCc2ccc(Cl)cc2)C1=O | -2.1
COc1ccc(C2C(C(N)=O)C2(C#N)C#N)cc1 (stereo not drawn) | 8.91
CCOC(=O)c1ccccc1S(N)(=O)=O | 0.335
COc1ccc(Br)cc1/C=C1/N=C(c2cc(Cl)ccc2OC)OC1=O | 1.02
COc1cc2nn3c(C)cc(=O)[nH]c3c2cc1OC | 65.1
